The target in test [1] is Mast/stem cell growth factor receptor Kit (Homo sapiens) (UniProt P10721). The following applies: at 1 µM.
Test [2] shares this target. The following applies: at 10 µM.
Test [3] addresses Proto-oncogene tyrosine-protein kinase Src (Homo sapiens) (UniProt P12931). Particulars: at 10 µM.
For test [4], the target named is Serine/threonine-protein kinase mTOR (Homo sapiens) (UniProt P42345). The following applies: at 1 µM.
The target is the same in test [5]. The following applies: at 10 µM.
For test [6] the target is unchanged. The following applies: at 10 µM. This is another data set of the same source.
The target of test [7] is Ribosomal protein S6 kinase beta-1 (Homo sapiens) (UniProt P23443). The following applies: at 1 µM.
Test [8] shares this target. Particulars: at 10 µM.
Test [9] concerns the target Serine/threonine-protein kinase Nek6 (Homo sapiens) (UniProt Q9HC98). The following applies: at 1 µM.
For test [10] the target is unchanged. The following applies: at 10 µM.
Test [11] deals with Serine/threonine-protein kinase Nek7 (Homo sapiens) (UniProt Q8TDX7). The following applies: at 1 µM.
Test [12] has the same target. Particulars: at 10 µM.
Test [13] has as its target T1, Serine/threonine-protein kinase NLK (Homo sapiens) (UniProt Q9UBE8).
T1 sequence (whole entry): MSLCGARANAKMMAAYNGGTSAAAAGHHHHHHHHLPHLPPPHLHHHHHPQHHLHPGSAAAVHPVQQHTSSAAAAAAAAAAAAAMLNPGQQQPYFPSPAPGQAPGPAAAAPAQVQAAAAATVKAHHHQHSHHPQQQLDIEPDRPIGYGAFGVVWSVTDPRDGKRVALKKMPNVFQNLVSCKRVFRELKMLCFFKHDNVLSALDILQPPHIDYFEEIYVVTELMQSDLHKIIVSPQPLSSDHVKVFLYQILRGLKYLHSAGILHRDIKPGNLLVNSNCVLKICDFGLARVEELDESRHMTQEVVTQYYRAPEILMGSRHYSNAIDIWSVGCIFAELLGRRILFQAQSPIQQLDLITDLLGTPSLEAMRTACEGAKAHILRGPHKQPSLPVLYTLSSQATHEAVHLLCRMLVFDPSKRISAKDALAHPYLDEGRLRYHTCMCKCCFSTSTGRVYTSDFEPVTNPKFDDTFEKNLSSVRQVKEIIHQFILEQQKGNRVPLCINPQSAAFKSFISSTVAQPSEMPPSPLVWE
Particulars: at 10 µM.

The target in test [14] is Serine/threonine-protein kinase PAK 2 (Homo sapiens) (UniProt Q13177). The following applies: at 1 µM.
For test [15] the target is unchanged. The following applies: at 10 µM.
Test [16] concerns the target Proto-oncogene tyrosine-protein kinase Src (Homo sapiens) (UniProt P12931). The following applies: at 1 µM.
The target in test [17] is Serine/threonine-protein kinase mTOR (Homo sapiens) (UniProt P42345). The following applies: at 1 µM. The source holds these as a separate data set.
Test [18] addresses T1, Serine/threonine-protein kinase NLK (Homo sapiens). Particulars: at 1 µM.

Experimental findings from ChEMBL document CHEMBL2218924, “A broad activity screen in support of a chemogenomic map for kinase signalling research and drug discovery” (Biochem J, 2013) are described below.

One may read the residual activity as the signal under treatment as a percentage of the control signal.

Chain of Serine/threonine-protein kinase Nek6 (Homo sapiens) (Q9HC98 whole entry): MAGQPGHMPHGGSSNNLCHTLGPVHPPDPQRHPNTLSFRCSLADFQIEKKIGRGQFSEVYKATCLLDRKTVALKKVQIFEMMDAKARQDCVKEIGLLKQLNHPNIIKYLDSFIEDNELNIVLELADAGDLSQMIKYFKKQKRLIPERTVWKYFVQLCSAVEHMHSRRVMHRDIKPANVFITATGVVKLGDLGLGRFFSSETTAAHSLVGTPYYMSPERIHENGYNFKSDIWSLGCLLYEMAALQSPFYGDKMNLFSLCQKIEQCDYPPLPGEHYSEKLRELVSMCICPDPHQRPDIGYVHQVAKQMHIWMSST
Chain of Mast/stem cell growth factor receptor Kit (Homo sapiens) (P10721 whole entry): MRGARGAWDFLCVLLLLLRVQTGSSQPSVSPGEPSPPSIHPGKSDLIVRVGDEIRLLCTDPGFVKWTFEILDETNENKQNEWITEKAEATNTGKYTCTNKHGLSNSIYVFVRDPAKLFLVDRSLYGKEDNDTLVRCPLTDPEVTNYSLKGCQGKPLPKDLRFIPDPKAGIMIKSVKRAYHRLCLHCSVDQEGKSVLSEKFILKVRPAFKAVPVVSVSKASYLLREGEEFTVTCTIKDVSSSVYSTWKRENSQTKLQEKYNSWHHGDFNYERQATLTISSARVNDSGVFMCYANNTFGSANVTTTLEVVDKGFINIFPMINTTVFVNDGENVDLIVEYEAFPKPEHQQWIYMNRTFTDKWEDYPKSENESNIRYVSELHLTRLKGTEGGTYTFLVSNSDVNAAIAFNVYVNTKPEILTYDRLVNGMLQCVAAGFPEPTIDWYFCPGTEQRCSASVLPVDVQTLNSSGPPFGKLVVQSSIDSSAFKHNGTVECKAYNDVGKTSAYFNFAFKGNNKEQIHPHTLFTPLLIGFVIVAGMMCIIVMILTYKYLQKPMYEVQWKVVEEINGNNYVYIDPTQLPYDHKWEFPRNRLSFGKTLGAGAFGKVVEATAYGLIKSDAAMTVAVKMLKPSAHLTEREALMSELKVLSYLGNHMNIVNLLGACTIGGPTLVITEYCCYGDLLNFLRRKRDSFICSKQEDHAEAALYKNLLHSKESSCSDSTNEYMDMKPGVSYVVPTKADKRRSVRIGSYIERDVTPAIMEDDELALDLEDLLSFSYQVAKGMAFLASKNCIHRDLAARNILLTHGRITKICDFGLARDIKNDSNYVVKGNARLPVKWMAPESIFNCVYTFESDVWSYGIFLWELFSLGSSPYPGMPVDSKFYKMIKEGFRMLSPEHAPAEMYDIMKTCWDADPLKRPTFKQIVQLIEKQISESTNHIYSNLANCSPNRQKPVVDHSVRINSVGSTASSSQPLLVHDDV
Chain of Proto-oncogene tyrosine-protein kinase Src (Homo sapiens) (P12931 2-536 limits assumed): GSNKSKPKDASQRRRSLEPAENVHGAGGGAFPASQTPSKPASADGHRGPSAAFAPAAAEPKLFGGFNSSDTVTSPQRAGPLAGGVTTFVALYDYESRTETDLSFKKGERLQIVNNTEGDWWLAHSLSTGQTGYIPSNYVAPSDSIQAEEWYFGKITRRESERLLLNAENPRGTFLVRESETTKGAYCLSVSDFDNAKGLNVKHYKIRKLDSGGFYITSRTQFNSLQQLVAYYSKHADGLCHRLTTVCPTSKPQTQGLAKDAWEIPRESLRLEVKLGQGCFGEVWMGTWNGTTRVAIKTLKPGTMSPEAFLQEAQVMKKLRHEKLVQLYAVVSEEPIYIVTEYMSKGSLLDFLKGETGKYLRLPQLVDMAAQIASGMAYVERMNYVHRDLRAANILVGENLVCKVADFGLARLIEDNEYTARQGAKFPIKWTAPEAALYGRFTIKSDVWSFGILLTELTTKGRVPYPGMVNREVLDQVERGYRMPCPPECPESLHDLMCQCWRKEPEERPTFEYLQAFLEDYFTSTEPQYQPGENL
Chain of Serine/threonine-protein kinase Nek7 (Homo sapiens) (Q8TDX7 whole entry, looked up): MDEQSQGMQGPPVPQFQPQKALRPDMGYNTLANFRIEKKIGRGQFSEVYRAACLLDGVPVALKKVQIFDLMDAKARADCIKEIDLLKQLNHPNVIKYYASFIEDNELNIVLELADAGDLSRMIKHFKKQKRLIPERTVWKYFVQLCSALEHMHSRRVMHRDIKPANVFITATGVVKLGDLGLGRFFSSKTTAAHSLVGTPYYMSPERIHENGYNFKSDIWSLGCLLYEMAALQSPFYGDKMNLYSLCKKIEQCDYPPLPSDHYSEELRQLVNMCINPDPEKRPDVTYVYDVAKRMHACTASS
Chain of Serine/threonine-protein kinase PAK 2 (Homo sapiens) (Q13177 whole entry): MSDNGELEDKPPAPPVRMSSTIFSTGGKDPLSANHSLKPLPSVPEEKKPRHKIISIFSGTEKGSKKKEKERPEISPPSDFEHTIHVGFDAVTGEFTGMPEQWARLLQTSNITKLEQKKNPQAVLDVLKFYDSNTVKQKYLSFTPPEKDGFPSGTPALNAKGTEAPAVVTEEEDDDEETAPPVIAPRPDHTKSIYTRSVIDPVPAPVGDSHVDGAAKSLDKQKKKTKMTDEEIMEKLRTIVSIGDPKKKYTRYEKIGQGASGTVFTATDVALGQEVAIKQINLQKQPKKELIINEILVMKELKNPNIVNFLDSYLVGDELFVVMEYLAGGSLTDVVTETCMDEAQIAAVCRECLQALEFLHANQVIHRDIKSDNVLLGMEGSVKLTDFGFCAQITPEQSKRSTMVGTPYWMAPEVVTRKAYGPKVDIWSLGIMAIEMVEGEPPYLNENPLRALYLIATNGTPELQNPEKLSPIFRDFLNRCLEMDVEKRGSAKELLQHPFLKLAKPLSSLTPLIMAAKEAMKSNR
Chain of Ribosomal protein S6 kinase beta-1 (Homo sapiens) (P23443 whole entry, looked up): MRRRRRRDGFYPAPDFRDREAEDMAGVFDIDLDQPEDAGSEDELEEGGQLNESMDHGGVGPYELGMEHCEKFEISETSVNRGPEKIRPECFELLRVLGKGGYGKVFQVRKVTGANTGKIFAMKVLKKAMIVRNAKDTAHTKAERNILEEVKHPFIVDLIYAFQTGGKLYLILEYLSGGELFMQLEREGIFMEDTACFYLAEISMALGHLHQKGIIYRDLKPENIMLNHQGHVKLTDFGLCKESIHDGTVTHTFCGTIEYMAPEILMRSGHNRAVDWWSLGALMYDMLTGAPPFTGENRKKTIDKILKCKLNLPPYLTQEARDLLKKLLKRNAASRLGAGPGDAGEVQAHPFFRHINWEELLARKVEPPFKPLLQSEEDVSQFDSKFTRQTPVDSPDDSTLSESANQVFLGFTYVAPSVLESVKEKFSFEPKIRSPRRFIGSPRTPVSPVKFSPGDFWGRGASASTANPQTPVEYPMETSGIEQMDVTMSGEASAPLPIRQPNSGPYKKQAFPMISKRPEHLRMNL

As for `Cn1nc2c3c(cccc31)C(=O)c1ccccc1-2`, the residual activity in [1] is 104%; in test [2], 95%; in test [3], 93%; in [4] it was 82%; in test [5], 84%; in test [6], 66%. The residual activity in test [7] was 70%; in [8] it was 62%; in test [9], 108% (inactive); in test [10] it was 104%; in test [11], 107% (inactive); in test [12] it was 86% (inactive). Further, the residual activity is 87% in [13], 102% in [14] and 98% in [15].

For the molecule `O=C1Nc2ccccc2/C1=C1/Nc2ccccc2/C1=N\OCCC(O)CO` (configuration not stated), the residual activity is 10% in [1]; 1% in test [2]; 20% in test [16]; -2% in test [3]; 113% in [4]; 96% in [5]. Also, the residual activity in test [17] is 112%; in test [6], 110%; in test [7], 20%; in test [8], 6%; in [9], 113% (inactive); in test [10] it was 113%. The residual activity in test [11] is 104% (inactive); in test [13], 70%; in test [14], 80%; in [15], 78%.

Turning to `c1ccc(-c2n[nH]c3c2oc2ccccc23)cc1`, the residual activity in test [1] was determined as 16%; in test [2] it was 1%; in test [16] it was 86%; in [3], 90%; in [4], 88%; in [5], 85%. Besides, the residual activity in test [6] is 72%; in test [9] it was 94% (inactive); in test [11], 94% (inactive); in [13], 85%.

Regarding `COc1cc2ncc(-c3ccccc3)nc2cc1OC`, the residual activity in [1] is 84%; in [2] it was 24%; in [16], 88%; in test [3], 95%; in test [7] it was 63%; in [8], 47%. The residual activity in test [9] was 80% (inactive); in [10], 89%; in test [18], 100%; in test [13], 93%.

On to `COc1ccc(C(=O)Nc2sc3c(c2C(N)=O)CCCC3)cc1OC`, for which the residual activity in [1] is 85%; in test [2] it was 87%; in test [16] it was 76%; in test [3], 104%; in [4], 101%; in test [5], 104%. Also, the residual activity is 95% in test [17]; 88% in test [6]; 106% in [7]; 83% in test [8]; 90% (inactive) in test [9]; 103% in test [10]. Moreover, the residual activity in test [11] is 87% (inactive); in [12] it was 83% (inactive); in test [18], 88%; in [13], 90%; in test [14] it was 96%; in [15], 90%.

With `COc1cccc(-c2cc(=O)c3ccccc3o2)c1N`, the residual activity in [1] is 114%; in test [2], 114%; in test [16], 113%; in test [3], 87%; in test [4], 92%; in [5], 93%. For the same molecule, the residual activity is 86% in test [17]; 51% in test [6]; 119% in [7]; 106% in test [8]; 114% (inactive) in test [9]; 114% in [10]. Moreover, the residual activity in test [11] was 111% (inactive); in test [12], 106% (inactive); in test [18], 107%; in test [13], 87%; in [14] it was 103%; in test [15], 102%.

`COc1cc2ncnc(Nc3ccc(NC(=O)c4ccccc4)cc3)c2cc1OC`: the residual activity in [2] came to 59%; in test [16] it was 83%; in test [3], 95%; in [4] it was 88%; in [5], 92%; in test [17], 97%. Further, the residual activity is 75% in [6]; 67% in test [7]; 38% in test [8]; 103% (inactive) in test [9]; 86% (inactive) in test [12]; 97% in test [13]. Also, in test [15], the residual activity amounted to 89%.

Take `Nc1ccc2ncnc(NCCc3ccc(Oc4ccccc4)cc3)c2c1`: the residual activity in test [1] was determined as 114%; in test [2], 95%; in test [16] it was 110%; in [3] it was 95%; in test [5] it was 96%; in [17], 112%. The residual activity in test [6] is 63%; in test [7], 81%; in [8] it was 51%; in test [9] it was 105% (inactive); in test [10] it was 120%; in test [11], 111% (inactive). Also, the residual activity in test [12] was 117% (inactive); in test [18] it was 111%; in [13] it was 96%; in test [14], 103%; in test [15], 89%.

Regarding `CCN(CC)C(=O)c1ccc(Nc2nc(OCC3CCCCC3)c3nc[nH]c3n2)cc1`, the residual activity in test [1] was 33%; in test [2] it was 5%; in [16], 62%; in test [3], 12%; in [6], 55%; in test [7], 58%. Moreover, the residual activity in test [8] is 17%; in test [10], 95%; in [11], 98% (inactive); in test [12], 82% (inactive).

With `Cc1cccc(-c2[nH]c(C(C)(C)C)nc2-c2ccc3c(c2)OCO3)n1`, the residual activity was 91% in [16]; 102% in [3]; 93% in test [7]; 65% in [8]; 90% (inactive) in [9]; 107% in [10]. In addition, the residual activity was 94% (inactive) in test [11]; 95% (inactive) in test [12]; 94% in [18]; 87% in [13]; 103% in test [14]; 91% in [15].

In the case of `COc1ccc(S(=O)(=O)N(CCO)c2ccccc2CN(C)C/C=C/c2ccc(Cl)cc2)cc1`, the residual activity in [1] worked out at 115%; in test [2], 100%; in test [16], 116%; in test [3] it was 90%; in test [4], 109%; in test [5], 96%. For the same molecule, the residual activity was 97% in test [17]; 101% in [6]; 97% in test [7]; 78% in test [8]; 110% (inactive) in test [9]; 115% in [10]. The residual activity in test [11] was 106% (inactive); in [12], 93% (inactive); in test [18] it was 93%; in test [13] it was 92%; in test [14], 97%; in test [15], 86%.

In the case of `Cc1ccc(S(=O)(=O)/C=C/C#N)cc1`, the residual activity came to 100% in test [1]; 114% in test [2]; 114% in [16]; 76% in test [3]; 95% in test [4]; 101% in test [5]. In addition, the residual activity in test [17] is 86%; in [6], 82%; in [7], 133%; in test [8] it was 102%; in [9] it was 99% (inactive); in [10] it was 108%. Also, the residual activity is 114% (inactive) in [11]; 87% (inactive) in test [12]; 101% in test [18]; 92% in test [13]; 107% in test [14]; 98% in test [15].

`Nc1nc(Nc2ccc(S(N)(=O)=O)cc2)nn1C(=S)Nc1c(F)cccc1F`: the residual activity in test [1] was 100%; in test [2], 66%; in test [16], 23%; in test [3] it was 1%; in test [4], 108%; in test [5], 89%. Further, the residual activity in test [17] is 128%; in test [6], 94%; in test [7], 14%; in test [8], 11%; in test [9], 89% (inactive); in [10], 44%. Besides, the residual activity in test [18] was 17%; in test [13], 3%; in [14] it was 47%; in test [15] it was 7%.

For the molecule `c1ccc2c(-c3ccncc3)c[nH]c2c1`, the residual activity worked out at 110% in test [1]; 98% in test [2]; 80% in test [16]; 101% in test [3]; 109% in test [4]; 107% in [5]. The residual activity is 75% in test [17]; 110% in [6]; 53% in test [7]; 31% in test [8]; 95% (inactive) in test [9]; 110% in test [10]. In addition, the residual activity is 95% (inactive) in test [11]; 95% (inactive) in test [12]; 96% in [18]; 73% in test [13]; 98% in test [14]; 82% in [15].

For the molecule `N#CC(C#N)=C(N)/C(C#N)=C/c1ccc(O)cc1`, the residual activity in test [16] is 83%; in test [6], 61%; in [7] it was 66%; in test [8], 77%; in [14], 88%; in test [15] it was 97%.

On to `O=C1c2ccccc2-[n+]2ccc3c([nH]c4ccccc43)c21`, for which the residual activity in test [1] stood at 106%; in test [2] it was 97%; in [16], 111%; in test [3] it was 91%; in [4], 103%; in test [5] it was 103%. Moreover, the residual activity in test [17] is 116%; in test [6] it was 101%; in test [7], 86%; in test [8], 54%; in [9] it was 109% (inactive); in [10], 104%. Also, the residual activity was 101% (inactive) in test [12]; 86% in test [18]; 70% in test [13]; 107% in test [14]; 94% in [15].
